Source: PubChem BioAssay
The list is not random: actives were taken first. Their share in the collection is about 2.5%.
MITF inh = MITF inhibition; TRPM1 promoter luciferase, luminescence, 24 h; actives 0.28% (n = 37,000); inhibition, % (test concentration not listed); in the data active = inhibition above about 85%;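 note: human melanocyte line stably carrying TRPM1 promoter luciferase reporter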
YB-1 expr inh = YB-1 expression inhibition | delta delta Cp (YB-1 minus CDIP) (test concentration not listed) | actives 0.37% (n = 30,000) | U2OS, qRT-PCR YB-1 vs CDIP delta delta Cp, 16 h; active compounds read high; zero = DMSO, each unit about twofold;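 active = delta delta Cp rounded down to an integer at or above 3, about 3 SD of DMSO wells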;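 note: higher means less YB-1 transcript or more CDIP transcript relative to DMSO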
ROS inducer = cancer cell ROS induction | AID 624156 | ROS induction (% of piperlongumine), % at 10 µM | actives 2% (n = 46,000) | U2OS ROS induction, H2DCF-DA fluorescence; in the data active = ROS induction above about 79%, passing the limit was not always enough
BJeLR viab HTS = BJeLR cell viability reduction; BJeLR fibroblasts viability, CellTiterGlo ATP luminescence, 48 h; HRASV12, hTERT and SV40 LT/ST transformed; viability loss activity score, % (no concentration beside the values); actives 0.64% (n = 30,000); in the data active = viability loss activity score above about 50%;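 note: higher score means fewer live cells and less ATP luminescence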
A number is an active result.

CN1CCN(NC(=O)c2ccc(-c3ccccc3)cc2)CC1 was read as ROS inducer inactive and BJeLR viab HTS inactive.
COCCOC(=O)N1C(=O)[C@@]2(c3cc(C#CCC(C(=O)OC)C(=O)OC)ccc31)[C@H](C(N)=O)[C@H]1C(=O)O[C@H](c3ccccc3)[C@H](c3ccccc3)N1[C@@H]2c1ccccc1OCCO was read as YB-1 expr inh inactive and ROS inducer 162.
Screening Cc1c(-c2ccccc2)nc2sc3c(c2c1N)CCCC3 returned ROS inducer 92 and BJeLR viab HTS inactive.
For N#Cc1c(-c2ccccc2)cc(-c2ccccc2)nc1SCC(O)CS(=O)Cc1ccccc1 (stereo not drawn) the results were ROS inducer 144 and BJeLR viab HTS inactive.
For C=C(C)C(=O)O[C@H]1[C@H]2C(=C)C(=O)O[C@@H]2C[C@@H](C)[C@@H]2O[C@@H]2C(=O)[C@](C)(O)[C@@H]1OC(C)=O the results were MITF inh inactive, YB-1 expr inh inactive, ROS inducer 82 and BJeLR viab HTS inactive.
`CCCN(CCC)S(=O)(=O)c1ccc(C(=O)Nc2cccc(SC)c2)cc1` gave MITF inh inactive, YB-1 expr inh inactive, ROS inducer inactive and BJeLR viab HTS inactive.
Screening COc1ccc(OC)c(C(=O)CC2(O)C(=O)Nc3ccccc32)c1 (stereo not drawn) returned ROS inducer inactive and BJeLR viab HTS inactive.
Screening COc1ccccc1OCCCSc1nc(-c2ccccc2)cc(=O)[nH]1 returned MITF inh inactive and ROS inducer 126.
C[C@@H]1O[C@@H](OC[C@H]2O[C@@H](Oc3ccc(O)cc3)[C@H](O)[C@@H](OC(=O)c3ccc(O)cc3)[C@@H]2O)[C@H](O)[C@H](O)[C@H]1O was read as MITF inh inactive, YB-1 expr inh inactive, ROS inducer inactive and BJeLR viab HTS inactive.
Screening c1cc(C2OCC3(CO2)COC(c2ccncc2)OC3)ccn1 (stereo not drawn) returned ROS inducer inactive and BJeLR viab HTS inactive.
Cc1ccc(-c2cc(=O)c3ccc4ccccc4c3o2)cc1 was read as ROS inducer 95 and BJeLR viab HTS inactive.
COc1ccc(-n2nc3c(c2NC(C)=O)CS(=O)C3)cc1 (stereo not drawn) was read as BJeLR viab HTS inactive.
`O=c1oc(Cl)c(Cl)c2ccccc12` gave MITF inh inactive, YB-1 expr inh inactive, ROS inducer inactive and BJeLR viab HTS 55.
Screening CN(C)CCNC(=O)c1cc2c(s1)-c1ccc(Cl)cc1SC2 returned ROS inducer inactive and BJeLR viab HTS 123.
`CCOC(=O)c1c(NC(=O)c2nn(CC)cc2Br)c(C#N)nn1-c1ccccc1` gave MITF inh inactive and ROS inducer 125.
COc1ccc(CCNC(=O)CSc2nc3c(sc4ccccc43)c(=O)n2CCO)cc1OC was read as ROS inducer inactive and BJeLR viab HTS inactive.
For COc1cc(/C=N/NC(=O)CCCCCC(=O)O)c([N+](=O)[O-])cc1OC the results were YB-1 expr inh inactive and ROS inducer inactive.
For COC(=O)C1(Cc2ccc(O)cc2)OC(=O)C(OC)=C1c1ccc(O)cc1 (stereo not drawn) the results were MITF inh inactive, YB-1 expr inh 4.4, ROS inducer inactive and BJeLR viab HTS inactive.
`COC(=O)C1=C(O)/C(=C/c2ccc(CNS(=O)(=O)c3ccccc3)o2)N=C1C` gave ROS inducer inactive and BJeLR viab HTS inactive.
For COC(=O)CCCCCCC(=O)N/N=C/c1cc(OC)c(OC)cc1[N+](=O)[O-] the results were YB-1 expr inh inactive and ROS inducer 119.
`CC1CCCC2OC2C(=O)c2c(O)cc(O)cc2CC(=O)O1` (stereo not drawn) gave MITF inh inactive, YB-1 expr inh inactive, ROS inducer inactive and BJeLR viab HTS inactive.
Screening CCCCc1nc2sc3c(NCc4ccccc4)ncnc3c2c2c1COC(C)(C)C2 returned ROS inducer inactive and BJeLR viab HTS inactive.
Screening CCOC(=O)c1c(SC)n(-c2ccccc2)c(=S)n(-c2ccccc2)c1=O returned ROS inducer inactive and BJeLR viab HTS inactive.
CCOC(=O)c1c(CNC(C)C)oc2ccc(OC)cc12 was read as MITF inh inactive, YB-1 expr inh 10, ROS inducer inactive and BJeLR viab HTS inactive.
Screening COc1ccc([Si](C)(C)[C@H]2[C@H](CCO)O[C@@]3(C(=O)N(Cc4ccc(N5CCOC5=O)cc4)c4ccccc43)[C@@H]2C)cc1 returned YB-1 expr inh inactive and ROS inducer 130.
`C=CCn1c(SCc2ccccc2)nnc1-c1ccc2ncccc2c1` gave ROS inducer inactive and BJeLR viab HTS inactive.
CCOC(=O)CSC1=N/C(=C/c2ccsc2)C(=O)N1c1ccccc1 was read as BJeLR viab HTS inactive.
`CCOC(=O)c1c(CN(C)C)n(-c2ccccc2)c2cc(Br)c(OC)cc12` gave MITF inh inactive, YB-1 expr inh inactive, ROS inducer 238 and BJeLR viab HTS inactive.
Screening CCOC(=O)c1cnc2ccc(OCC)cc2c1N(C)Cc1ccccc1 returned MITF inh inactive, YB-1 expr inh inactive, ROS inducer 139 and BJeLR viab HTS inactive.
